# Source: ChEMBL document CHEMBL1961873, “Compounds: GSK PKIS; Assays: Nanosyn kinase panel” (2012)
# Key:
# [1] = molecular target: Tyrosine-protein kinase Fer (Homo sapiens) (UniProt P16591); details: at 1 µM
# [2] = molecular target: Tyrosine-protein kinase Fes/Fps (Homo sapiens) (UniProt P07332); details: at 0.1 µM
# [3] = molecular target: Tyrosine-protein kinase Fes/Fps (Homo sapiens) (UniProt P07332); details: at 1 µM
# [4] = molecular target: Fibroblast growth factor receptor 1 (Homo sapiens) (UniProt P11362); details: at 0.1 µM
# Fibroblast growth factor receptor 1 (Homo sapiens), sequence (P11362 22-822 limits assumed): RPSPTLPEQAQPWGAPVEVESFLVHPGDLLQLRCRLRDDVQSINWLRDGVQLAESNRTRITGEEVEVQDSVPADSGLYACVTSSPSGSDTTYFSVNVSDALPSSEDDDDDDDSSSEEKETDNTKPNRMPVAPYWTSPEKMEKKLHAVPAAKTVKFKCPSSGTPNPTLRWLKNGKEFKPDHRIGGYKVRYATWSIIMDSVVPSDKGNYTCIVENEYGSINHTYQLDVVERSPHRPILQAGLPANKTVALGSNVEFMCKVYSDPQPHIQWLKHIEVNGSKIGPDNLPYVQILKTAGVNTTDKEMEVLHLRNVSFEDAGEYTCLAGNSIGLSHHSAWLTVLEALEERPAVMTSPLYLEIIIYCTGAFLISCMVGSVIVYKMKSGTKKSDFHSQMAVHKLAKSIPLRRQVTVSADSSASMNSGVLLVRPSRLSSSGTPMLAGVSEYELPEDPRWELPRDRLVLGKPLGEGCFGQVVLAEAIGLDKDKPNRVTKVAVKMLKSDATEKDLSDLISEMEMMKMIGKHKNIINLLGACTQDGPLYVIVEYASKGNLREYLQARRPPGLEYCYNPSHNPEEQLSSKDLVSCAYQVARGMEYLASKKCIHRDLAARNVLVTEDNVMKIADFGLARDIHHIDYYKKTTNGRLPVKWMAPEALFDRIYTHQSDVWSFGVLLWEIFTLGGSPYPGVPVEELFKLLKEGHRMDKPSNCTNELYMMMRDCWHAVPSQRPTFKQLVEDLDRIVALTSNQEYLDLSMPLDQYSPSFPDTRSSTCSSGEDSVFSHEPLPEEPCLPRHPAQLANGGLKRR
# [5] = molecular target: Fibroblast growth factor receptor 1 (Homo sapiens) (UniProt P11362); details: at 1 µM
# [6] = molecular target: Fibroblast growth factor receptor 2 (Homo sapiens) (UniProt P21802); details: at 0.1 µM
# [7] = molecular target: Fibroblast growth factor receptor 2 (Homo sapiens) (UniProt P21802); details: at 1 µM
# [8] = molecular target: Fibroblast growth factor receptor 3 (Homo sapiens) (UniProt P22607); details: at 0.1 µM
# Fibroblast growth factor receptor 3 (Homo sapiens), sequence (P22607 23-806 limits assumed): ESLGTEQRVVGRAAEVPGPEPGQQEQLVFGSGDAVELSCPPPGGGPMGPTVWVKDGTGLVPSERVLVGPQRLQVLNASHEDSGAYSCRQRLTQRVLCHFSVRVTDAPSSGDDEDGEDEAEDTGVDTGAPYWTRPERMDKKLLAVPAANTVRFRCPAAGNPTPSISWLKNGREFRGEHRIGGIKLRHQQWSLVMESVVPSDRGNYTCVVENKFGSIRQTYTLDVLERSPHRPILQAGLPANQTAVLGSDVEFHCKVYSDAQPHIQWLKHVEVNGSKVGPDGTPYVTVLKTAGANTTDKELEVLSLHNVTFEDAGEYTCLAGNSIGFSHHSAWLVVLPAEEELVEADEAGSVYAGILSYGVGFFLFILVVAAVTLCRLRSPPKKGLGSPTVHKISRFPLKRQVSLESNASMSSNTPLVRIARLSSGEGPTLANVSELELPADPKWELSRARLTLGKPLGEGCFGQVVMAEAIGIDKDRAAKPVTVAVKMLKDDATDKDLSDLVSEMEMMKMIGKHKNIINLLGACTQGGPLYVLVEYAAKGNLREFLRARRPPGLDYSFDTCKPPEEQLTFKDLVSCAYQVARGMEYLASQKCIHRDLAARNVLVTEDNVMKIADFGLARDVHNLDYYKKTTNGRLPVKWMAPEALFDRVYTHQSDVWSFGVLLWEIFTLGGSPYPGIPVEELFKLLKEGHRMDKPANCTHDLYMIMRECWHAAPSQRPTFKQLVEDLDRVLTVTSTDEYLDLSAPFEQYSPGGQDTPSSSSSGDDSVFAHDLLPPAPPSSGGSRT
# [9] = molecular target: Fibroblast growth factor receptor 3 (Homo sapiens) (UniProt P22607); details: at 1 µM
# [10] = molecular target: Fibroblast growth factor receptor 4 (Homo sapiens) (UniProt P22455); details: at 0.1 µM
# [11] = molecular target: Fibroblast growth factor receptor 4 (Homo sapiens) (UniProt P22455); details: at 1 µM
# [12] = molecular target: Tyrosine-protein kinase Fgr (Homo sapiens) (UniProt P09769); details: at 0.1 µM
# Tyrosine-protein kinase Fgr (Homo sapiens), sequence (P09769 2-529 limits assumed): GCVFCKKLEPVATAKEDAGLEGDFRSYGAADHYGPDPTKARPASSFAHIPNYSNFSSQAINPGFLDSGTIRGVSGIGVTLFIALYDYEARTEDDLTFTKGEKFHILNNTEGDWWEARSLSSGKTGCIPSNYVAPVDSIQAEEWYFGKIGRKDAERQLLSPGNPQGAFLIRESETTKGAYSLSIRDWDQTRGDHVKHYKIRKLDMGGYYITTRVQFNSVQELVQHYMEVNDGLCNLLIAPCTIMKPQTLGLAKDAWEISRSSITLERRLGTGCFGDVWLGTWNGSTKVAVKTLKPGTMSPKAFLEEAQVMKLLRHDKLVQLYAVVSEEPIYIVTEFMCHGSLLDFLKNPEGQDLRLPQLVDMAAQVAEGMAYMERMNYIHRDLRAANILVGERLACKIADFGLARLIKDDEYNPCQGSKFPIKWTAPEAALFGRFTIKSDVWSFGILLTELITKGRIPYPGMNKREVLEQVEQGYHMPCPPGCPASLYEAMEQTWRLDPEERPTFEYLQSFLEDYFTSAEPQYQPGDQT
# [13] = molecular target: Tyrosine-protein kinase Fgr (Homo sapiens) (UniProt P09769); details: at 1 µM
# [14] = molecular target: Vascular endothelial growth factor receptor 1 (Homo sapiens) (UniProt P17948); details: at 0.1 µM
# Vascular endothelial growth factor receptor 1 (Homo sapiens), sequence (P17948 whole entry): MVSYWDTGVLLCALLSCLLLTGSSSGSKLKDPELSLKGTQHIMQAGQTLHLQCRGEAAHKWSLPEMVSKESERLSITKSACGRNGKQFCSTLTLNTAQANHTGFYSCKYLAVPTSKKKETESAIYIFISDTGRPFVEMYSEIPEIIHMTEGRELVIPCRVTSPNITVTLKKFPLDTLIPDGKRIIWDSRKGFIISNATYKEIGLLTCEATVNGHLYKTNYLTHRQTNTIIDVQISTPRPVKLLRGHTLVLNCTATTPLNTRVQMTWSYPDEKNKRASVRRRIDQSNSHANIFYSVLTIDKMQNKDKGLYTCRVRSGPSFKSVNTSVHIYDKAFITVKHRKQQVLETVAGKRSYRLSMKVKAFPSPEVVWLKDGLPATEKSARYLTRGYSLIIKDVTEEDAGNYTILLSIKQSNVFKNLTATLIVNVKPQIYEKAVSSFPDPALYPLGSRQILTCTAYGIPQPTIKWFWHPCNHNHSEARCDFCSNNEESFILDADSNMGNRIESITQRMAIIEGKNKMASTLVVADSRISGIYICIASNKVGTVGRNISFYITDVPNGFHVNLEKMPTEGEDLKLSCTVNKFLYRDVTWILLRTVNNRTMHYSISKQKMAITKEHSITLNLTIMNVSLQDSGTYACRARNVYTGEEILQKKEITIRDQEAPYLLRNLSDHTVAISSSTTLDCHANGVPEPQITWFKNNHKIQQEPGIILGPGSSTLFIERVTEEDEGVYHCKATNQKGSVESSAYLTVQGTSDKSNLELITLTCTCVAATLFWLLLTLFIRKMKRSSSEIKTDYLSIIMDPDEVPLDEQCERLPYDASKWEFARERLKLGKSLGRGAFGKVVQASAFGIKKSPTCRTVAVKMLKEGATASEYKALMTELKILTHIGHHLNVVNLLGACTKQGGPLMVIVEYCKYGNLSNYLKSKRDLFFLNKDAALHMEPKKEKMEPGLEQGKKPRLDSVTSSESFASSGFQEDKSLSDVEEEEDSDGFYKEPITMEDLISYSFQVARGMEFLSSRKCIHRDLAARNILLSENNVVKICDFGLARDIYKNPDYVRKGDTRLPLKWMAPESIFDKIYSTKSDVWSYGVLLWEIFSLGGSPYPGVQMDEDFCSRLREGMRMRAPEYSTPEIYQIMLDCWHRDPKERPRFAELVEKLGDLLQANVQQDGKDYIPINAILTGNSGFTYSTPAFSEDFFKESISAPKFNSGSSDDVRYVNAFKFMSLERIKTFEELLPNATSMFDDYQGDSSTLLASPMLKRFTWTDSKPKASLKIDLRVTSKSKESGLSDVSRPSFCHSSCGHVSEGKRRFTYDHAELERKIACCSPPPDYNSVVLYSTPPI
# [15] = molecular target: Vascular endothelial growth factor receptor 1 (Homo sapiens) (UniProt P17948); details: at 1 µM
# [16] = molecular target: Receptor-type tyrosine-protein kinase FLT3 (Homo sapiens) (UniProt P36888); details: at 0.1 µM
# [17] = molecular target: Receptor-type tyrosine-protein kinase FLT3 (Homo sapiens) (UniProt P36888); details: at 1 µM
# [18] = test system: T1, Receptor-type tyrosine-protein kinase FLT3 (Homo sapiens), P36888 [D835Y]; details: at 0.1 µM
# T1 sequence (whole entry): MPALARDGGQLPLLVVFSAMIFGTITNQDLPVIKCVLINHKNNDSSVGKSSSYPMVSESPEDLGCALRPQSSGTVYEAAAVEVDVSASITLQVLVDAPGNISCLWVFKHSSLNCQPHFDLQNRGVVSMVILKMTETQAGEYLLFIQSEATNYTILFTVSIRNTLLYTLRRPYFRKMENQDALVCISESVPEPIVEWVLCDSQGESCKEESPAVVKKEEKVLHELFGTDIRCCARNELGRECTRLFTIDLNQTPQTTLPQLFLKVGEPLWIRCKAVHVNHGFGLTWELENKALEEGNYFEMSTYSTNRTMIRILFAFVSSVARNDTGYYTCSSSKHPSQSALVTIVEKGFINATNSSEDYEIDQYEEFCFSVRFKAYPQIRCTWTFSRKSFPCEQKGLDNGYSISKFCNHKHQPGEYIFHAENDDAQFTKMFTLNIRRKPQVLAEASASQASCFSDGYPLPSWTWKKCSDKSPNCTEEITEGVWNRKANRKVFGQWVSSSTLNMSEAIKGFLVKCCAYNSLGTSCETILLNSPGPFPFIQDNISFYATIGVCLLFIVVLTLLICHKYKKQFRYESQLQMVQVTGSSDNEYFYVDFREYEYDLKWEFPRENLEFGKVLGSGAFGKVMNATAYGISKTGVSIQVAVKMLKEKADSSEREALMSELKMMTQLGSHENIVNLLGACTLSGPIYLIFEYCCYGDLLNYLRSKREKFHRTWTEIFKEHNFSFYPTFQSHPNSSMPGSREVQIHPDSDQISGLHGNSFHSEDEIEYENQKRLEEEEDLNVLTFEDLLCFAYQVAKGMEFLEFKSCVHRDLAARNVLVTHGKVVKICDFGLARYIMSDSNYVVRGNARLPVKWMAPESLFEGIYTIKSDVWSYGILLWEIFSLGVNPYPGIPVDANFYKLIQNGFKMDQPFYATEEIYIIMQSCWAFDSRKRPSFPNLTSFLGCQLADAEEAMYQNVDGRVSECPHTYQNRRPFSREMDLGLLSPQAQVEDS
# [19] = molecular target: Non-receptor tyrosine-protein kinase TYK2 (Homo sapiens) (UniProt P29597); details: at 1 µM;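 note: values are mean percent inhibition of TYK2 kinase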
# [20] = molecular target: T2, Tyrosine-protein kinase receptor TYRO3 (Homo sapiens) (UniProt Q06418); details: at 0.1 µM;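 note: reported percentages are averaged inhibition values of TYRO3 kinase activity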
# T2 sequence (whole entry): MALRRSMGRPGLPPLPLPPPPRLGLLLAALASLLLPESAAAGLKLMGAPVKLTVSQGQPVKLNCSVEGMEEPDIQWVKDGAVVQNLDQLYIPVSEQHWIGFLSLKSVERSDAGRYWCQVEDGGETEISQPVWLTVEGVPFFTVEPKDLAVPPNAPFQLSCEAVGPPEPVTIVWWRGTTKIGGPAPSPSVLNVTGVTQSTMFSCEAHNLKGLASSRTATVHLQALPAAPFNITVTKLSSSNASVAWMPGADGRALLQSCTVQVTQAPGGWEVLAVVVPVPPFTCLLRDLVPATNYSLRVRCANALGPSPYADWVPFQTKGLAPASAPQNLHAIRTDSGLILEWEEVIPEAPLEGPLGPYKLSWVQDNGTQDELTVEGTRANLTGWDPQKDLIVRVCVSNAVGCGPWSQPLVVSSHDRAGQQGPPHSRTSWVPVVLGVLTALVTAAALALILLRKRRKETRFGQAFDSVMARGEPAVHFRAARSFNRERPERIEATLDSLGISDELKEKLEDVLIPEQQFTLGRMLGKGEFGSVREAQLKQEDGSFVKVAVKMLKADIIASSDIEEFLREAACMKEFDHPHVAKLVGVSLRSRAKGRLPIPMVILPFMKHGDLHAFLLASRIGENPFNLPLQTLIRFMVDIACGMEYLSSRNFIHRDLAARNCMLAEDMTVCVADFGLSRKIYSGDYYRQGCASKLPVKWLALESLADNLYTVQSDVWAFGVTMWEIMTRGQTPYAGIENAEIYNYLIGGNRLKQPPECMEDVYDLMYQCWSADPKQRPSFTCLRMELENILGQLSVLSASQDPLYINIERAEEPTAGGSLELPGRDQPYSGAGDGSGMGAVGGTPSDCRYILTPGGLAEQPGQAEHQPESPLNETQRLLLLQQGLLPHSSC
# Tyrosine-protein kinase Fer (Homo sapiens), sequence (P16591 whole entry, looked up): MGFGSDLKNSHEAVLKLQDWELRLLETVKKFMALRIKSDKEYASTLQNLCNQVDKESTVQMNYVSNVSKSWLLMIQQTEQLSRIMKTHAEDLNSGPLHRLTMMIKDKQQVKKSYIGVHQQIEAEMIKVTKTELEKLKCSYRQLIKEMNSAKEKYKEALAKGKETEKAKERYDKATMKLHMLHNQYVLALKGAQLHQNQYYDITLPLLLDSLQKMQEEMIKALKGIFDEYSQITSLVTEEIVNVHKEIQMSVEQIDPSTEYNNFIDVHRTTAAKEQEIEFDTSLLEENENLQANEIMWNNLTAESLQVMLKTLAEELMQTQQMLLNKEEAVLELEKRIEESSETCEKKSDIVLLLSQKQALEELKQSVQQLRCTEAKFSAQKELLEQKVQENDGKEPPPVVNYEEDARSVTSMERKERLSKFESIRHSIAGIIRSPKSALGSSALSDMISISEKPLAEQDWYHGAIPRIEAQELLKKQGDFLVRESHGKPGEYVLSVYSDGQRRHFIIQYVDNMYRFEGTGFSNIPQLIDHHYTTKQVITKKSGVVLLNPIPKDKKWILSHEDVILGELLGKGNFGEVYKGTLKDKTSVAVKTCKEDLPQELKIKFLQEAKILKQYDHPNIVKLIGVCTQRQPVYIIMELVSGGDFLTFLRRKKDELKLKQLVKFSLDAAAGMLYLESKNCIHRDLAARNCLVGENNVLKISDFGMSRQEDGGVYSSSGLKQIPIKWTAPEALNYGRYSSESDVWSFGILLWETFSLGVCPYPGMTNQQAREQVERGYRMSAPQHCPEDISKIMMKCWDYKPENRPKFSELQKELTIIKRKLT
# Tyrosine-protein kinase Fes/Fps (Homo sapiens), sequence (P07332 whole entry): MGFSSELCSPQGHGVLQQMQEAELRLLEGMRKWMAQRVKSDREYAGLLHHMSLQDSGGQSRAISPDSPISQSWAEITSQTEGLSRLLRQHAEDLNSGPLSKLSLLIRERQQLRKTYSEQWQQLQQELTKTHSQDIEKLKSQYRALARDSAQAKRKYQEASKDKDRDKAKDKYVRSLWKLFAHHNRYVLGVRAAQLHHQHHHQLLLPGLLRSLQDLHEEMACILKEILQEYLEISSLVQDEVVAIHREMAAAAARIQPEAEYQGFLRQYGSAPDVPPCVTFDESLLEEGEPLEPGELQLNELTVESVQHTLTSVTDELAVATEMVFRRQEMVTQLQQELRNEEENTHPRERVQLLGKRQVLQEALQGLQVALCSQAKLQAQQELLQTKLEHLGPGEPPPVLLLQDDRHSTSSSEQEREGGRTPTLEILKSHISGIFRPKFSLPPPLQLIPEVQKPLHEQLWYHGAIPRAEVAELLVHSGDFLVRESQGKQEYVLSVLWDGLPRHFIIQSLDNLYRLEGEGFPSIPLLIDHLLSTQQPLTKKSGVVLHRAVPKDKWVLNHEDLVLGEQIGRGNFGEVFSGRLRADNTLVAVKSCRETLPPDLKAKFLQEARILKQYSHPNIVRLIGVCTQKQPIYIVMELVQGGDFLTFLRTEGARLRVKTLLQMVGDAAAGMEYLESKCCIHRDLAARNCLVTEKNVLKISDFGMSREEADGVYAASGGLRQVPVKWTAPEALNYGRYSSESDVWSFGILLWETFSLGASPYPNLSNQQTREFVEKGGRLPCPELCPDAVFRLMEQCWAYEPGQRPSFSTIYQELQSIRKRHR
SMILES,inhibition [1],inhibition [2],inhibition [3],inhibition [4],inhibition [5],inhibition [6],inhibition [7],inhibition [8],inhibition [9],inhibition [10],inhibition [11],inhibition [12],inhibition [13],inhibition [14],inhibition [15],inhibition [16],inhibition [17],inhibition [18],inhibition [19],inhibition [20]
O=C(Nc1ccc(Oc2ccc3[nH]c(NC(=O)c4ccco4)nc3c2)cc1)Nc1cc(C(F)(F)F)ccc1F,5.37%,0.02%,0.11%,-3.4%,9.84%,-3.04%,33.2%,-0.92%,7.51%,-1.82%,-2.3%,1.62%,9.51%,23.6%,78.8%,15%,70.7%,1.75%,-3.76%,5.34%
COc1cccc(-n2ncc3c(N/N=C/c4ccc(S(C)(=O)=O)cc4)ncnc32)c1,2.49%,0.5%,0.07%,3.99%,0.92%,-2.62%,4.85%,1.85%,4.08%,-2.71%,-1.16%,28.5%,64%,5.44%,18.8%,8.26%,27.9%,18.6%,1.37%,10.6%
CCS(=O)(=O)c1ccc(OC)c(Nc2nccc(N(C)c3ccc4c(C)n[nH]c4c3)n2)c1,34.3%,3.93%,6.48%,8.89%,37.3%,18.8%,56.1%,17.4%,54.7%,-0.42%,11.3%,23.1%,61.6%,60.8%,91.2%,6.38%,6.74%,-7.67%,-2.86%,1.44%
NC(=O)c1cccc(Nc2nccc(Nc3cccc(F)c3)n2)c1,14.6%,1.24%,7.67%,9.63%,10.2%,2.81%,13%,4.22%,9.81%,2.38%,1.79%,5.52%,30%,1.29%,16.4%,3.08%,16.5%,1.55%,32.4%,10.5%
CN(C)c1cc2c(Nc3ccc4c(cnn4Cc4ccccc4)c3)ncnc2cn1,7.22%,2.58%,3.25%,2.28%,4.22%,2.03%,2.51%,4.39%,4.14%,0.85%,7.89%,9.23%,33.2%,1.1%,1.36%,1.97%,1.77%,0.4%,-5.95%,0.23%
COC(=O)Nc1nc2cc(Oc3ccc(NC(=O)Nc4cccc(Br)c4)cc3)ccc2[nH]1,4.33%,1.77%,2.25%,3.32%,0.5%,1.09%,3.33%,4.36%,2.66%,-1.88%,2.05%,4.68%,2.98%,33%,53.7%,32.8%,56.7%,-2.2%,0.6%,6.92%
